Dicer processing = inhibitors of human Dicer processing of pre-microRNA; Q9UPY3; cat-ELCCA pre-miR-21 Dicer processing, chemiluminescence; hits give high values; z-score at 25 µM; 47,000 compounds, 6% hits; AID 1347074; in the data active = z-score above about 3, passing the limit was not always enough;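 note: plate controls were vehicle for no effect and no enzyme for full effect; higher signal means more uncleaved substrate so more Dicer inhibition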
Target sequence (Q9UPY3 whole entry, looked up): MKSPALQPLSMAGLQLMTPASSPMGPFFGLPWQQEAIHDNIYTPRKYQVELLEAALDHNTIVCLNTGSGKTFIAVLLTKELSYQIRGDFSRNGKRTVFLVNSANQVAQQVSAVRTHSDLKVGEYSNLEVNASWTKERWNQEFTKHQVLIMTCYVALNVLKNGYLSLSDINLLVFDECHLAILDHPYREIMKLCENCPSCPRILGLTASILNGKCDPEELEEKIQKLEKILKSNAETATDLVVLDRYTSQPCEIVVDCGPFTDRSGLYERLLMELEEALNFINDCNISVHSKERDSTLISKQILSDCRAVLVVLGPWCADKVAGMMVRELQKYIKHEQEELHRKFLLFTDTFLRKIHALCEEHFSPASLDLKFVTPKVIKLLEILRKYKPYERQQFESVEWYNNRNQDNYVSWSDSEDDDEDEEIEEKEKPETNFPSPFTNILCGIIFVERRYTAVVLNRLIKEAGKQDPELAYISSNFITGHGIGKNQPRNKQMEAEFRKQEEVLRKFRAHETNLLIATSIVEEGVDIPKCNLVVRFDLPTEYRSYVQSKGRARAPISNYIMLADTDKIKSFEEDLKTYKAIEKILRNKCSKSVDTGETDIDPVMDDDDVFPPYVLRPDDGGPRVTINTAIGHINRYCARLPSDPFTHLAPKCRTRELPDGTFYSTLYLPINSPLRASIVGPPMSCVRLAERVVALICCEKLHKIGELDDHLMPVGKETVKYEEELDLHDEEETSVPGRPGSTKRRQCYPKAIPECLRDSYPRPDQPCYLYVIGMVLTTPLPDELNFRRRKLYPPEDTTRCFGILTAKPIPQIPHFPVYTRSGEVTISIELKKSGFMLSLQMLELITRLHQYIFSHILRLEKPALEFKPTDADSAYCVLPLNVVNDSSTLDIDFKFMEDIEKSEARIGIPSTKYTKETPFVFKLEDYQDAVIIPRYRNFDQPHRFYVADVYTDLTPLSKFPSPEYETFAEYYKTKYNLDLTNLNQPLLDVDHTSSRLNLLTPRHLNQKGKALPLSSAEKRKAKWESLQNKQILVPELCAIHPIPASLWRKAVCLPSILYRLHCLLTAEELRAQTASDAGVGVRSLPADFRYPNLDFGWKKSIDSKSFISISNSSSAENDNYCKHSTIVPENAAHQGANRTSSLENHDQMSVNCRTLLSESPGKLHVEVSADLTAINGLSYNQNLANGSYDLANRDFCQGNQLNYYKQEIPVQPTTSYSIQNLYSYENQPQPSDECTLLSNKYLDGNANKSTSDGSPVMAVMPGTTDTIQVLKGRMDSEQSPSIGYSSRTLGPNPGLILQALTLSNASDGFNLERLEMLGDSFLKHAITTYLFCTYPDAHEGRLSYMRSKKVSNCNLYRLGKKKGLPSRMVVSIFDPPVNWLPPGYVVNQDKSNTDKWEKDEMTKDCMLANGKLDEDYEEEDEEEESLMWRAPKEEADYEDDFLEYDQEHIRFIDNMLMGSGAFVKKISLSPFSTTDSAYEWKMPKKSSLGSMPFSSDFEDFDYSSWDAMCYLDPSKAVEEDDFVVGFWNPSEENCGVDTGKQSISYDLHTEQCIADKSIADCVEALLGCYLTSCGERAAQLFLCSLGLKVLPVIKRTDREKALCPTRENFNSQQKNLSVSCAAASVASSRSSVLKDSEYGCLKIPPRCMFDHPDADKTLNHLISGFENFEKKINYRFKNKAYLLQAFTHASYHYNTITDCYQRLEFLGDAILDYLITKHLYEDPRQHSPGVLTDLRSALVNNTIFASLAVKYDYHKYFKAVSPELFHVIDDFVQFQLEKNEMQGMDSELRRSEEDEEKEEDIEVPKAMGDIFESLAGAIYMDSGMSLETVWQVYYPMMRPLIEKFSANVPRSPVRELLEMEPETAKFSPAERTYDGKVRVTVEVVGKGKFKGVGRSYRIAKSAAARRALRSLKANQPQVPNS
Active calls of the source: *; ! = not confirmed by another sample. This is one part of a sample in which hits are shown more often than they occur.

SMILES | Dicer processing
CC(CN1c2ccccc2Sc2ccccc21)N(C)C (stereo not given) | 3.8*!
O=C(CSc1nc2ccccc2s1)Nc1nccs1 | 0.82
O=C(Nc1cccnc1)c1cc2n(n1)C(C(F)(F)F)CC(c1ccc(Br)cc1)N2 (stereo not given) | 4.7*
N/C(=N\C(=S)Nc1ccc(Cl)c(Cl)c1)c1ccccc1 | 5.4*
O=C(Nc1ccc(Cl)cc1)O/N=C\c1ccc(C#Cc2ccccc2)cc1 | 0.34
Cc1ccn2cc(-c3cccc(S(=O)(=O)N(C)C)c3)nc2c1 | 0.25
O=c1c(-c2cccc3ccccc23)c(C(F)(F)F)oc2cc(O)ccc12 | -0.11
O=C1CC(c2cccc(Cl)c2)Cc2nc(NCc3ccco3)ncc21 (stereo not given) | 2.3
CC(=O)COc1ccc(Cl)cc1Cl | -0.48
Cc1ccc(-n2c(=O)[nH]c3c(sc4nnc(-c5ccccc5)c(-c5ccccc5)c43)c2=O)cc1 | 0.41
CC(=O)c1sc2nc(-c3ccccc3)nc(C)c2c1N | -0.84
COc1ccc(-n2c(CCC(=O)O)ccc2-c2cccs2)cc1 | 1.3
CSC(=NCc1c(N(C)C)cccc1N(C)C)NS(=O)(=O)c1ccccc1 | 1.3
NN/C(=N\S(=O)(=O)c1ccc(-n2nc(C(F)(F)F)cc2-c2cccs2)cc1)N1CCCC1 | -1.8
CCOCCOC(=O)C1=C(C)NC2=C(C(=O)CC(c3ccc(Cl)cc3)C2)C1c1ccc(F)cc1 (stereo not given) | 4.2*
Nc1nc2ccc(Oc3ccc4nc(N)sc4c3)cc2s1 | 3.7*
N/C(=N\NC(=O)Nc1ccc(Cl)cc1)c1ccccn1 | 6.6
CCCc1c(C(=O)O)cnn1-c1ccccc1 | -2.3
N#C/C(=C1/SC=C(c2ccc(Cl)cc2)N1c1ccccc1)c1nc2ccccc2[nH]1 | 8.7
COc1ccc(/C(C)=N/OC(=O)c2cc(OC)c(OC)c(OC)c2)cc1CSc1ccccn1 | -0.4
CC(CC(=O)O)CC(=O)Nc1ccccn1 (stereo not given) | 0.15
CC(=O)Nc1ccc(OC(F)(F)F)cc1[N+](=O)[O-] | -0.95
CCOC(=O)c1cnc(Nc2nc(C(C)(C)C)cs2)nc1C | 1.7
COc1ccc2c(c1)c(C(=O)CNc1nc(C)cs1)c(C)n2C | 1.6
Cc1onc(-c2c(Cl)cccc2Cl)c1NC(=O)ON=C1CSC(C)SC1 (stereo not given) | -0.82
SMILES | Dicer processing
CC(C)n1c2ccccc2c2ccccc21 | 0.68
O=C1CSC(=S)N1c1ccc(Cl)cc1 | 2.6
Clc1ccc(CN2CCCN(c3ncnc4scc(-c5ccccc5)c34)CC2)cc1Cl | -0.88
Cc1cc(N2CCN(C(=O)c3ccco3)CC2)c2nncn2n1 | 2.9
Oc1ccccc1OCCOc1ccccc1O | -7
CC(C)CNC1CC(=O)N(c2ccc(C(C)C)cc2)C1=O (stereo not given) | -0.87
Cc1nc(N2CCN(c3ccccn3)CC2)nc2c1C(=O)CC(c1ccc(Cl)cc1)C2 (stereo not given) | -0.26
C=CCOc1ccc2c(=O)c(Oc3ccccc3Cl)coc2c1 | -0.84
CC1CCN(C(=O)CN2C(=O)C(=O)c3ccccc32)CC1 | 1.5
C=C(C)Cn1c(C2CC(=O)N(c3ccc(OCC)cc3)C2)nc2ccccc21 (stereo not given) | 2.2
O=C(N/C=C/c1ccsc1)Nc1cccc(Cl)c1 | 1.7
COCCCNC(=O)/C(C#N)=C/N(C)C | -0.03
CS(=O)(=NS(=O)(=O)c1cc(Cl)ccc1Cl)c1ccc(Cl)cc1 (stereo not given) | 4.1*
C=CCSc1nc(-c2ccccc2)c(-c2ccccc2)[nH]1 | -0.06
O=C1CC(c2cccc3ccccc23)Sc2nc(-c3ccccc3)nn21 (stereo not given) | 4.4*
CCO/C=C(\C#N)S(=O)(=O)C(C)(C)C | 0.23
COC(=O)Cn1cc(C(=O)C2CCCCC2)c2ccccc21 | -0.91
O=c1oc(-c2cccs2)nc2sc3c(c12)CCCCC3 | 0.26
CCn1cc(C(=O)O)c(=O)c2cc(F)c(N3CCN(C)CC3)cc21 | 3
C=CCOc1ccc(CNCCSc2nnnn2C)cc1 | 0.52
CCOc1ccc(C2c3c(oc4ccccc4c3=O)C(=O)N2c2nnc(C(C)C)s2)cc1OC (stereo not given) | 1
O=C(CSc1nnc2c(n1)-c1cccc3cccc-2c13)Nc1ccc(Cl)cn1 | -0.87
COc1ccccc1C1Nc2ccccc2-c2cc(C)nn21 (stereo not given) | 0.8
Cc1cccn2cc(-c3cccc(S(=O)(=O)N4CCCC4)c3)nc12 | -0.04
Cc1ccc(NC(c2cccnc2)c2ccc3cccnc3c2O)cc1C (stereo not given) | -0.31
SMILES | Dicer processing
Clc1cccc(NC2=NCCN=C(Nc3cccc(Cl)c3)SS2)c1 | -0.3
FC(F)(F)c1ccc(NCn2nnc3ccccc32)cc1 | -5.3
Cc1cc(C)c(CN2C(=O)C(=O)c3ccccc32)cc1CN1C(=O)C(=O)c2ccccc21 | 3.6*
CC(=O)c1csc(Nc2ccccc2Cl)n1 | 1.2
COc1ccccc1-c1nc2c3c4c(sc3ncn2n1)C(C)(C)NC(C)(C)C4 | 0.7
Oc1c(Cl)cc(Cl)c2cccnc12 | 3.1*
Oc1ccccc1CNc1nc2ccccc2n1CCN1CCOCC1 | 4.1*
CCOC(=O)c1c(NC(C)=O)sc2c1CCC(C(C)(C)C)C2 (stereo not given) | -0.86
CC(=O)Oc1ccc(C2C(C(=O)OCC(C)C)=C(C)NC3=C2C(=O)CC(c2ccccc2)C3)cc1 (stereo not given) | 7*
Cn1c(=O)c2c(N)c([N+](=O)[O-])c(=O)n(-c3ccccc3)c2n(C)c1=O | -4.6
Cc1ccc(/C=C2\NC(=S)NC2=O)cc1 | 4.7*
CC1=C(C)CC2C(=O)N(c3ccc(N(C)C)cc3)C(=O)C2C1 (stereo not given) | 0.61
CCCn1c(CCC(=O)O)ccc1-c1cccs1 | 3*
CCOC(=O)c1sc(-c2ccc(C)cc2)nc1O | -0.32
NC(=O)CCOC1CCN(Cc2ccccc2)CC1 | -0.97
CC(C)(C)C(=O)O/N=C(\N)COc1ccc(Cl)cc1Cl | -2.7
O=C(Nc1ccccc1)Nc1nc(-c2ccc(F)c(F)c2)cs1 | 2.3
COc1cc(-n2c(CCc3nc(-c4ccc(Cl)cc4)no3)n[nH]c2=S)c(OC)cc1Cl | -0.93
Cc1ccc(-n2nnnc2SCCOc2ccc(C)c(C)c2)cc1 | 9.8*
CCOC(=O)c1ccc(NC(N)=S)cc1 | -0.12
COc1cc(C2C(C(=O)OCC3CCCO3)=C(C)NC3=C2C(=O)CC(C)(C)C3)cc(Cl)c1O (stereo not given) | 1.1
CO/C=N/c1nc2c(s1)CCc1ccccc1-2 | 0.4
COc1ccc(C2CC(=O)C3=C(C2)NC(C)=C(C(=O)OC(C)C)C3c2ccccc2OC)cc1OC (stereo not given) | 1
C=CCOC(=O)Oc1ccc2c(=O)c(Oc3cc(C)cc(C)c3)coc2c1 | 3*
O=C(Nc1cnc2sccn2c1=O)c1ccc(Cl)cc1 | -0.16
SMILES | Dicer processing
O=C(/C=C/c1ccccc1)NC(=S)Nc1ccc(S(=O)(=O)Nc2ccc(C(F)(F)F)cc2)cc1 | 0.12
CCn1c2ccccc2c2cc(C3C(C(=O)OCC4CCCO4)=C(C)NC4=C3C(=O)CCC4)ccc21 (stereo not given) | 0.8
O=C(O)c1coc2c1/C(=N/N1CCCCC1)CCC2 | 0.82
O=C(c1ccco1)c1cn(CC(=O)N2CCc3ccccc32)c2ccccc12 | -0.47
Cc1c(O)c2cnn(-c3ccccc3)c2[nH]c1=O | 0.66
CCSCCOC(=O)C1=C(C)NC2=C(C(=O)CCC2)C1c1cccc(F)c1 (stereo not given) | 3.1*
O=C(O)CCC(=O)Nc1ccc(OC(F)(F)F)cc1Br | -1

Bioassay records as filed in PubChem.
